Compounds without any hit were thinned out: in the full panel of roughly 83,000, 20% have a hit.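 48-hour exposure, single concentration, 96-well plates; percent growth endpoint where 0 means no net growth. Active: below 10.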 The source made the active and inactive calls.
The compounds below were run on M14 melanoma (assay: NCI-60 one-dose screen, 48 h (100 = growth as untreated, 0 = no growth, -100 = all killed)). Details: 10 µM unless noted.
Protocol: Growth inhibition of the M14 human tumor cell line is measured as a screen for anti-cancer activity. Cells are grown in 96 well plates and exposed to the test compound for 48 hours. Compounds are tested at a single concentration, which is 10^-5 M for most compounds. The reported endpoint is percent growth (GI% or GIPRCNT), where numbers from 0 - 100% represent growth inhibition, and numbers from -100% - 0 represent cell death. For example, a value of 40 represents 60% growth inhibition. A value of 0 means no net growth occurred over the course of the experiment. A value of -40 indicates 40% of cells at the beginning of the experiment died by the end of the experiment. A value of -100 means all cells are dead at the end of the experiment.
NCI-60 Human Tumor Cell Lines Screen was performed using the standard one-dose NCI protocol, which is described in more detail at https://dtp.cancer.gov/discovery_development/nci-60/default.htm.
Compounds with GIPRCNT values below 10 were considered active. Activity score was based on GIPRCNT using the following formula: […]
Score is 0 for GIPRCNT values of 100 or above, 50 for GIPRCNT values of 0, and 100 for GIPRCNT values of -100.

| Structure (SMILES) | growth |
| --- | --- |
| CCN1C(=O)/C(=C/C(=O)OC)S/C1=N\NC(=O)c1cc2ccc1/C=C\c1ccc(cc1)/C=C\2 | 87.1% (inactive) |
| NC1[C@H](c2c[nH]c3ccccc23)c2c([nH]c3ccccc23)[C@H]1c1c[nH]c2ccccc12 (stereo not given in full) | 92.3% (inactive) |
| CC(C)(C)c1cc(C=O)cc(C(C)(C)C)c1O | 101% (inactive) |
| O=C1Nc2cc(Cl)ccc2/C1=C\c1c(-c2ccc(F)cc2)nc2ccccn12 | -10.8% (active) |
| N#C/C(=C\c1ccccn1)c1nc2cc(Cl)ccc2s1 | 89.9% (inactive) |
| Cc1c(C)c([N+](=O)[O-])c(C)c([N+](=O)[O-])c1C | 108% (inactive) |
| NC1=NN=C(N)C1=Cc1cc2ccccc2n2nnnc12 | 111% (inactive) |
| CCN(CC)c1ccc(C(=O)c2ccccc2)cc1 | 102% (inactive) |
| Nc1n[nH]c2cccc(C#Cc3cccc(C(=O)Nc4cccc(C(F)(F)F)c4)c3)c12 | 39.2% (inactive) |
| COc1cc(/C=N/NC(=O)c2cnn3c2NC(c2ccccc2)C3)ccc1OCc1ccccc1 (stereo not given) | 14.8% (inactive) |
| CC(C)c1ccc(Nc2ccc3c(OCCCN4CCN(C)CC4)cccc3n2)cc1 | -67.6% (active) |
| COc1cc(C2C3=C(COC3=O)N(CCO)c3cc4c(cc32)CCC4)cc(OC)c1OC (stereo not given) | -34% (active) |
| COc1ccc(C/C(=C(\C)c2ccc(OCCN3CCCC3)cc2)c2ccc(OCCN3CCCC3)cc2)cc1 | -64.8% (active) |
| COc1ccc(-c2cnc3c(-c4cccc5ncccc45)cnn3c2)cc1 | 76.8% (inactive) |
| Cc1ccc(NC(=O)c2cc(-c3nc4ccccc4s3)c(=O)n(NS(=O)(=O)c3ccc(Cl)cc3)c2N)cc1 | 99.4% (inactive) |
| O=C(Nc1ccc(-c2ccc3c(c2)NC(=O)/C3=C\c2ccc[nH]2)cc1)NC1CC1 | 94% (inactive) |
| COc1cc(-c2csc(NC(=O)c3cc(F)cc(C(F)(F)F)c3)n2)cc(OC)c1OC | 23.6% (inactive) |
| C/C=C(\C)C(=O)NC1=CC[C@@]2(C)C(=CCC3C2CC[C@@]2(C)C3CC[C@@H]2C(C)N(C)C)C1=O (stereo not given in full) | -32.1% (active) |
| C=C(C)[C@@H]1CC[C@]2(C(=O)N[C@@H](Cc3ccccc3)C(=O)OC)CC[C@]3(C)[C@H](CC[C@@H]4[C@@]5(C)CCC(=O)C(C)(C)[C@@H]5CC[C@]43C)[C@@H]12 | 87.8% (inactive) |
| O=C(CCN1CCCC1)Nc1ccc2c(NCCCCc3ccccc3)c3ccccc3nc2c1 | -72.6% (active) |

| Structure (SMILES) | growth |
| --- | --- |
| NS(=O)(=O)c1ccc(CCN2C(=O)C3C(C2=O)C2(Cl)C(Cl)=C(Cl)C3(Cl)C2(Cl)Cl)cc1 (stereo not given) | 94.5% (inactive) |
| O=C(Nc1cccc(C(=O)N2CCc3ccc(Cl)cc32)c1)c1ccco1 | 18.2% (inactive) |
| COc1cc2c(=O)n(CCCN(C)C)c3c4cc5c(cc4ccc3c2cc1OC)OCO5 | 66.6% (inactive) |
| COC(=O)CNC(=O)[C@]12CCC(C)(C)C[C@H]1C1=CC[C@@H]3[C@@]4(C)Cc5c([nH]c6ccccc56)C(C)(C)[C@@H]4CC[C@@]3(C)[C@]1(C)CC2 | 104% (inactive) |
| c1ccc2cc(Cn3c(-c4cccc5ccccc45)[n+](Cc4ccc5ccccc5c4)c4c5ccccc5c5ccccc5c43)ccc2c1 | -63.5% (active) |
| CCCNC(=O)Oc1ccc(/C(=C(\C)c2ccccc2)c2ccc(OCCCN(C)C)cc2)cc1 | 25.2% (inactive) |
| N#C/C(=C\c1cccc(C#N)c1)c1ccccc1 | 104% (inactive) |
| Cc1cnc(C(=O)Nc2nc3ccc(S(=O)(=O)Nc4ccc(C(C)(C)C)cc4)cc3[nH]2)cn1 | 1.89% (active) |
| O=C1OC(Cc2ccccc2)C1c1ccccc1 (stereo not given) | 104% (inactive) |
| N=C(N)c1ccc(OCCCCCCCCCCOc2ccc(C(=N)N)cc2)cc1 | -85.6% (active) |
| COc1ccc(C(=O)c2cc(OC)c(OC)c(OC)c2)cc1O | -3.92% (active) |
| C=C1C(=O)O[C@H]2[C@H]1CC/C(COC(=O)NCCc1c[nH]c3ccc(OC)cc13)=C\CC[C@@]1(C)O[C@@H]21 | 14.1% (inactive) |
| COc1cc(/C(C)=C(\c2ccc(Cl)cc2)c2ccc(OCCN3CCCC3)cc2)ccc1F | 18.2% (inactive) |
| O=C1NN(C(=O)c2ccccc2)C(c2ccc(Cl)c(Cl)c2)=C/C1=C\c1ccc([N+](=O)[O-])cc1 | 41.8% (inactive) |
| CCCCCC(=O)Oc1ccc(/C(=C(/C)Cc2ccc(OC)cc2)c2ccc(OCCCN(C)C)cc2)cc1 | 36.3% (inactive) |
| CCCCCCCCO/N=C\c1c2c(O)c3c(O)c(C)c4c(c3c1O)C(=O)C(C)(O/C=C\C(OC)C(C)C(OC(C)=O)C(C)C(O)C(C)C(O)C(C)/C=C\C=C(\C)C(=O)N2)O4 (stereo not given) | 27% (inactive) |
| CCOC(=O)c1cc(C(=O)c2ccc(OC)c(OC)c2)n2ccc(/C=C/c3cc[n+](CC(=O)c4ccc(OC)c(OC)c4)cc3)cc12 | 96.9% (inactive) |
| CN1C(=O)NC(c2ccc3c(c2)OCO3)C=C1c1ccccc1 (stereo not given) | 96.9% (inactive) |
| C[C@H](c1nc2ccc(N)cc2[nH]1)[C@H]1CC[C@H]2[C@@H]3CCC4=CC(=O)CC[C@]4(C)[C@H]3CC[C@]12C | 89.5% (inactive) |
| COc1cc(C=O)ccc1OC1OC(COC(C)=O)C(OC(C)=O)C(OC(C)=O)C1OC(C)=O (stereo not given) | 96.6% (inactive) |

— PubChem BioAssay (NCI)
